Test results: PubChem BioAssay (Tox21)
Records with an inconclusive call do not appear. Where a call stands in place of a potency, no number is given. Calls of active or inactive are those of the source. The call rests on the fitted dose curve; in most records, active means well fitted activation curve with a large enough effect in the signal ratio in the repeat runs (not every such curve was filed as active); inconclusive means weak or mixed curves, or effect the other way; inactive means no such curve, though single readings can be large or run the other way; the % refers to the signal ratio.

Assay: qHTS assay for small molecule agonists of the antioxidant response element (ARE) signaling pathway (AID 743202)
Conditions: HepG2 ARE-bla reporter, beta-lactamase FRET, 16 h; series mostly up to 73.3 µM
Excerpt: U.S. Tox21 Program National Center for Advancing Translational Sciences [NCATS] NIH Chemical Genomics Center [NCGC] U.S. Environmental Protection Agency [EPA] National Institutes of Environmental Health Sciences [NIEHS] National Toxicology Program [NTP] U.S. Food and Drug Administration [FDA] Tox21 Assay Overview: Oxidative stress has been implicated in the pathogenesis of a variety of diseases ranging from cancer to neurodegeneration. The antioxidant response element (ARE) signaling pathway plays an important role in the amelioration of oxidative stress. The CellSensor ARE-bla HepG2 cell line (Invitrogen) can be used for analyzing the Nrf2/antioxidant response signaling pathway. Nrf2 (NF-E2-related factor 2) and Nrf1 are transcription factors that bind to AREs and activate these genes. The CellSensor ARE-bla Hep G2 cell line contains a beta-lactamase reporter gene under control of the Antioxidant Response Element (ARE) stably integrated into HepG2 cells. The activation of the report gene under culture conditions can be detected by fluorescence intensity. This cell line has been used to screen the Tox21 10K compound library to identify agonists that induce oxidative stress.
Tox21 Assay Protocol Summary: The ARE-bla cells were dispensed at 2,000 cells/5 ul/well in 1536-well black wall/clear bottom plates using a Multidrop dispenser. After the assay plates were incubated at a 37 C/5% CO2 incubator for 5 hours, 23 nL of compounds dissolved in DMSO, positive controls or DMSO only was transferred to the assay plate by a pin tool. The plates were incubated at 37 C for 16 hours. After 1 uL of LiveBLAzer B/G FRET substrate was added using a Flying Reagent Dispenser, the plates were incubated at room temperature for 2 hours, and fluorescence intensity was measured by an Envision plate reader.
Potency means the concentration at half of the fitted maximal effect.

Structure (SMILES) | Potency
CCCC=O | inactive
COC(=O)c1ccc(C(=O)OC)c(C(=O)OC)c1 | inactive
CCn1c(=O)c2c(nc(/C=C/c3ccc(OC)c(OC)c3)n2C)n(CC)c1=O | inactive
O=C(O)/C=C/c1ccc(Cn2ccnc2)cc1 | inactive
CCOC(=O)Nc1ccc2c(c1)N(C(=O)CCN1CCOCC1)c1ccccc1S2 | 11.9 µM (active)
OC[C@H]1O[C@@H]2O[C@H]3[C@H](O)[C@@H](O)[C@@H](O[C@H]4[C@H](O)[C@@H](O)[C@@H](O[C@H]5[C@H](O)[C@@H](O)[C@@H](O[C@H]6[C@H](O)[C@@H](O)[C@@H](O[C@H]7[C@H](O)[C@@H](O)[C@@H](O[C@H]8[C@H](O)[C@@H](O)[C@@H](O[C@H]9[C@H](O)[C@@H](O)[C@@H](O[C@H]1[C@H](O)[C@H]2O)O[C@@H]9CO)O[C@@H]8CO)O[C@@H]7CO)O[C@@H]6CO)O[C@@H]5CO)O[C@@H]4CO)O[C@@H]3CO | inactive
C1=C\CC/C=C\CC/C=C\CC/1 | inactive
O=c1[nH]c(=O)n([C@H]2O[C@H](CO)[C@@H](O)[C@@H]2O)cc1/C=C\Br | inactive
NCCNC(=O)c1ccc(Cl)cn1 | inactive
CCN(CC)S(=O)(=O)c1ccc(C(=O)O)cc1 | inactive
CC/C=C\CCCCO | inactive
Cc1cc(C)c(NC(=O)CN(CC(=O)O)CC(=O)O)c(C)c1Br | inactive
CCCCCCOC(=O)CC(CC(=O)OCCCCCC)(OC(=O)CCC)C(=O)OCCCCCC | inactive
O=C(O)c1ccc[n+]([O-])c1 | inactive
Nc1cc(C(Cl)=C(Cl)Cl)c(S(N)(=O)=O)cc1S(N)(=O)=O | inactive
Cc1ccccc1Br | inactive
CCC(C)OC(=O)N1CCCCC1CCO (stereo not given) | inactive
C#CC(O)CCCCC (stereo not given) | inactive
COC(C(=O)O)c1ccccc1 (stereo not given) | inactive
NS(=O)(=O)c1cc(C2(O)NC(=O)c3ccccc32)ccc1Cl (stereo not given) | inactive

Structure (SMILES) | Potency
COc1ccc(COC=O)cc1 | inactive
O=C1C(CCS(=O)c2ccccc2)C(=O)N(c2ccccc2)N1c1ccccc1 (stereo not given) | inactive
CC(C)COC(=O)c1ccccc1O | inactive
CNC(=O)c1c(I)c(NC(=O)CCCCC(=O)Nc2c(I)c(C(=O)O)c(I)c(C(=O)NC)c2I)c(I)c(C(=O)O)c1I | inactive
C=CC(=O)OCCCCCC | inactive
CC1=CC(=O)CCC1 | inactive
c1cc(CN2CCCCC2)cc(OCCCNc2nc3ccccc3s2)c1 | inactive
CCN1CCN(c2cc3c(cc2F)c(=O)c(C(=O)O)cn3C2CC2)CC1 | inactive
CC(C)COC(=O)C(C)C | inactive
OCCN1C[C@H](O)[C@@H](O)[C@H](O)[C@H]1CO | inactive
CCCCCOC(=O)Nc1nc(=O)n([C@@H]2O[C@H](C)[C@@H](O)[C@H]2O)cc1F | inactive
CC12CCC(CC1=O)C2(C)C (stereo not given) | inactive
Nc1ncnc2c1ncn2Cc1c(F)cccc1Cl | inactive
O=C(O)/C=C/c1ccc(/C=C/C(=O)O)cc1 | inactive
CN(C)C(=O)Nc1ccccc1 | inactive
Cc1ccccc1C(=O)O | inactive
C=C(C)C(=O)OCCCCCCCCCCCCCCCCCC | inactive
NCCN1CCNC1=O | inactive
CCCCc1ccc2cccc(S(=O)(=O)O)c2c1 | inactive
N#CCN(CC#N)CCN(CC#N)CC#N | inactive
